Source: PubChem
AMA1 RON2 block = qHTS for Inhibitors of AMA1-RON; Towards Development of Antimalarial Drug Lead: Primary Screen; Plasmodium falciparum AMA1 (3D7) - RON2 peptide interaction; AlphaScreen AMA1-biotinylated RON2 peptide binding; Potency, µM (doses to about 58.2 µM), actives largely listed as inhibitors; 0.2% of 360,000 active; note: nearly all actives have a fitted effect of over 45% in size
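AMA1 (3D7) with his tag at 25 nM final met compounds first, then biotinylated RON2 peptide at 25 nM; detection used donor plus acceptor beads, 10 µg/mL apiece, read by AlphaScreen after 30 min at room temperature.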
SARS PLpro yeast = qHTS of Yeast-based Assay for SARS-CoV PLP | S. cerevisiae expressing SARS-CoV PLpro, growth rescue | Potency, µM (top dose mostly 32.9 µM), most hits filed as activators | 0.19% of 330,000 active | AID 485353, 2010; calls by dose curve; note: nearly all actives have a fitted effect of over 55% in size
Pf growth 48h = Primary qHTS for delayed death inhibitors of the malarial parasite plastid, 48 hour incubation. AID 504832, 2011. Potency, µM (series often up to 28.7 µM), actives largely listed as inhibitors. 5.9% of 310,000 active. P. falciparum luciferase growth in erythrocytes, 48 h
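Compounds are pin-transferred into medium, infected erythrocytes (2% hematocrit, 0.1% parasitemia final) are added, and plates sit one parasite generation at 37 C in 5% CO2. Detection reagent is then added and luminescence measured.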
Cycloheximide cs = Cycloheximide Counterscreen for Small Molecule Inhibitors of Shiga Toxin; cell reporter, cycloheximide protein synthesis inhibition counterscreen; max response, %; 12% of 300,000 active; in the data active = max response mostly above about 13%, no sharp cut-off; inactive = mostly below about 14%; note: read at 38.3 µM for the half of the compounds with a filed dose
Shiga inhibitor = A qHTS for Small Molecule Inhibitors of Shiga Toxin; Vero cells, Shiga toxin protein synthesis inhibition reporter; inhibition, % at 38.7 µM; 9.2% of 290,000 active; in the data active = inhibition mostly above about 28%, no sharp cut-off; inactive = mostly below about 43%
Pf growth 96h = Primary qHTS for delayed death inhibitors of the malarial parasite plastid, 96 hour incubation | P. falciparum luciferase reporter growth, 96 h | Potency, µM (series often up to 28.7 µM), most hits filed as inhibitors | 6.9% of 320,000 active | AID 504834, 2011
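Erythrocytes infected with luciferase-expressing P. falciparum were dispensed at 2% hematocrit and 0.05% parasitemia (final), then incubated with compounds 96 hours at 37 C in 5% CO2. Luminescence after detection reagent addition reported growth.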
Of the large screens only hits and unclear results are named; the others gave an inactive call; ! = not confirmed by another sample. Shown are actives, neighbours in structure and some others; about 19% of the full set was active somewhere. Unless noted, calls come from the whole dose curve; as a rule, active = well fitted curve in the direction sought with a large enough effect; inconclusive = small, poorly fitted or top-dose-only effect, or another doubt; inactive = no such curve, though single readings can be large; an effect the other way counts as inactive or inconclusive.

COC(=O)c1ccc2nc(-c3ccc(S(C)(=O)=O)cc3)cn2c1	Cycloheximide cs 59.5
COc1ccc(N(CC(=O)NCCC2=CCCCC2)S(=O)(=O)c2ccccc2F)cc1	Pf growth 48h inconclusive, Pf growth 96h 10.4µM
Cc1cccc(NC(=O)C2(c3ccccc3)CC2(Cl)Cl)c1 (stereo not given)	Pf growth 48h inconclusive, Pf growth 96h inconclusive
N#CC(C(N)=O)=C1CCCCC1	none
CC(=O)CC(=O)Nc1ccccc1NC(C)=O	none
Cc1cc(C)nc(-n2nc(C)c(Sc3ccc(F)cc3)c2N)n1	Pf growth 48h inconclusive, Cycloheximide cs 38.8, Shiga inhibitor 100.4
COc1ccc(OC)c(NC(=O)C(=O)NNC(=O)COc2ccc(Br)cc2C)c1	none
O=C(CSc1nnc(-c2ccc(OC(F)F)cc2)o1)N1CCOCC1	Cycloheximide cs 21, Shiga inhibitor 82, Pf growth 96h inconclusive
O=C(NCc1ccccc1)C1=C[C@@H](c2ccccc2)C[C@@H](OCc2ccc(CO)cc2)O1	Pf growth 48h inconclusive, Pf growth 96h 9.3µM
CCOc1ccc(NC(=O)C2CCN(C(=O)C3CC(=O)N(c4ccc(C)cc4)C3)CC2)cc1 (stereo not given)	Pf growth 96h inconclusive
CC(C)(C)OC(=O)[C@H](Cc1ccccc1)NC(=O)c1[nH]cnc1C(=O)N[C@@H](Cc1ccccc1)C(=O)OCc1ccccc1	Pf growth 48h inconclusive, Pf growth 96h inconclusive
Cc1oc2c(C)c3oc(=O)c(CCC(=O)N4C[C@H]5C[C@@H](C4)c4cccc(=O)n4C5)c(C)c3cc2c1C	Pf growth 48h inconclusive, Pf growth 96h 12µM
CC/C(C)=N/N1C(=O)c2ccccc2NC1(C)CC (stereo not given)	Cycloheximide cs 29.6, Shiga inhibitor 77.3
CC1Cc2cc(S(=O)(=O)N3CCC(C(=O)NCc4ccco4)CC3)ccc2N1C(=O)C1CCC1 (stereo not given)	Pf growth 48h 9.3µM, Pf growth 96h inconclusive
COc1ccc2nc(NC(=O)c3cccc(-c4cc5ccccc5oc4=O)c3)sc2c1	Pf growth 48h inconclusive, Cycloheximide cs 34, Shiga inhibitor 43, Pf growth 96h 4.7µM
O=C(Cc1cc(=O)[nH][nH]1)N/N=C/C(Cl)=C/c1ccccc1	Pf growth 48h 1.2µM!
O=S(=O)(c1ccc(Nc2ccc(-c3ccc4c(c3)OCCO4)nn2)cc1)N1CCCC1	Cycloheximide cs 54, Pf growth 96h inconclusive (no result: Pf growth 48h)
CCCN(CCC)CCCNC(=S)Nc1ccc2nc(N3CCCC3)cc(C)c2c1	Pf growth 48h 1.5µM, Pf growth 96h inconclusive
O=C(OC1CCCCC1=O)c1cc(Cl)ccc1[N+](=O)[O-] (stereo not given)	none
Cc1cc(C=C2C(=O)c3ccccc3C2=O)c(C)n1-c1ccc(C(=O)O)cc1	none
O=c1c(-c2ccc(Cl)cc2)cnc2n1CCS2	AMA1 RON2 block inconclusive, Cycloheximide cs 29, Shiga inhibitor 67
COCCN(C(=O)Cc1cccs1)C(C(=O)NCc1ccc(OC)cc1)c1ccc(C(C)C)cc1 (stereo not given)	Pf growth 48h 2.08µM, Pf growth 96h 2.94µM
COc1ccc(/C=C/C(=O)O/N=C(\N)c2ccccc2)cc1OC	Cycloheximide cs 36, Shiga inhibitor 28, Pf growth 96h inconclusive
Nc1nc(-c2ccco2)nn1S(=O)(=O)c1ccc(Cl)cc1	none
CCCCCCCNC(=O)C1(CC2CC(c3ccc(Cl)cc3)=NO2)CCN(C(=O)C2CCCC2)CC1 (stereo not given)	Pf growth 96h 9.28µM
CC(C(=O)O)n1cc(C#N)c(=O)[nH]c1=O (stereo not given)	none (no result: SARS PLpro yeast, Pf growth 48h, Cycloheximide cs, Shiga inhibitor, Pf growth 96h)
Cc1ccc2sc(-c3ccc(NC(=O)c4cc(-n5cnnc5)ccc4Cl)cc3)nc2c1	Cycloheximide cs 62, Shiga inhibitor 134, Pf growth 96h inconclusive
O=C(NCc1ccccc1Cl)c1ccc(S(=O)(=O)Nc2cccc(C(F)(F)F)c2)cc1	none
Cc1cccc(NC(=O)CSCC(=O)N(C)Cc2c(F)cccc2Cl)c1	Pf growth 48h inconclusive, Pf growth 96h 13.1µM (no result: Cycloheximide cs, Shiga inhibitor)
Cc1ccc(-n2cc(CNC(C)Cc3cnccn3)c(-c3cccc(C)c3)n2)cc1 (stereo not given)	Pf growth 48h 3.29µM
CCCCC(=O)Nc1cccc(C(=O)Nc2ccccc2C(=O)O)c1	none
c1cncc(CNc2ccc3c(c2)OCO3)c1	none (no result: Pf growth 48h)
CCOc1cccc(C(=O)NC2=NCCS2)c1	Cycloheximide cs 40, Shiga inhibitor 72, Pf growth 96h inconclusive
CCc1nnc(NC(=O)CSc2nc3c(C)cccc3[nH]2)s1	none
O=C(O)c1cc(-c2cccs2)nn1-c1cccc(Cl)c1	none
O=c1cc(-c2ccccc2Cl)oc2cc(O)cc(O)c12	Cycloheximide cs 46, Shiga inhibitor 94
Cc1ccc(C)c(NC(=O)c2cccc(Oc3ccc([N+](=O)[O-])cc3Cl)c2)c1	Pf growth 96h 13.1µM
O=C1/C(=C/c2cccc(F)c2)Oc2cc(O)ccc21	Cycloheximide cs 22, Shiga inhibitor 40
O=C(Nc1ccccc1-c1nnn(CC(=O)N2CCOCC2)n1)c1ccccc1F	none
CC(C)(C)OC(=O)C[C@@H]1C/C=C\C[C@H](CC(=O)N(CCO)Cc2ccccc2)C(=O)NCCOC1=O	none (no result: Pf growth 48h, Cycloheximide cs, Shiga inhibitor, Pf growth 96h)
O=[N+]([O-])c1ccc2cn[nH]c2c1	none
CC(NC(=O)c1ccc(F)cc1Cl)C1CC2CCC1C2 (stereo not given)	none
Cc1ccc(N2CC(C(=O)N3CCC(c4nc5ccccc5[nH]4)CC3)CC2=O)cc1C (stereo not given)	Pf growth 48h inconclusive, Pf growth 96h 10µM (no result: Cycloheximide cs, Shiga inhibitor)
Cc1cc2c(s1)c1cnn(Cc3c(F)c(F)cc(F)c3F)c(=O)c1n2C	none (no result: AMA1 RON2 block, SARS PLpro yeast, Pf growth 48h, Pf growth 96h)
Cc1cc2c(cc1S(=O)(=O)CCC(=O)N1CC(C)CC(C)C1)OCC(=O)N2 (stereo not given)	none
Cc1cc(/C=N/Nc2nc(N3CCOCC3)nc(N3CCOCC3)n2)c(C)n1-c1ccccc1	Pf growth 48h 9.28µM
COc1cc(S(=O)(=O)n2cnc3ccccc32)ccc1Br	none (no result: Shiga inhibitor)
COc1ccc(NC(=O)COc2nc3ccccc3nc2N2CCOCC2)c(OC)c1	none
Cc1ccc(-c2cc(C(=O)NN3CCOCC3)c3cc(Br)ccc3n2)o1	Pf growth 96h 5.22µM
O=C(N/N=C/c1cccc(O)c1)c1ccccc1O	Cycloheximide cs 49.4, Shiga inhibitor 68.3
COc1ccc(C2CC(c3ccccc3OC(=O)/C=C/c3ccccc3)=NN2C(C)=O)cc1 (stereo not given)	none
COc1ccc(-c2cn3c(C)c(C(=O)N4CCCc5ccccc54)sc3n2)cc1	none (no result: SARS PLpro yeast, Pf growth 48h, Cycloheximide cs, Shiga inhibitor, Pf growth 96h)
COc1ccc(-c2cc(=O)c3cc(OC)ccc3o2)cc1	Shiga inhibitor 66
c1ccc(Cn2nnnc2C(c2ccccc2)N2CCN(c3nc4ccccc4s3)CC2)cc1 (stereo not given)	none
CC(SC(C)C(=O)NN=Cc1c[nH]c2ccccc12)C(=O)NN=Cc1c[nH]c2ccccc12 (stereo not given)	none (no result: SARS PLpro yeast, Pf growth 48h, Cycloheximide cs, Shiga inhibitor, Pf growth 96h)
OC(CN1CCC(Cc2ccc(F)cc2)CC1)c1ccc(Cl)cc1 (stereo not given)	Pf growth 48h 1.5µM, Pf growth 96h 2.1µM (no result: AMA1 RON2 block, SARS PLpro yeast, Cycloheximide cs, Shiga inhibitor)
Cc1nc(SCc2ccccc2)c2ccsc2n1	none
